From PubChem BioAssay
Most compounds without a hit are left out; they make up all but 16% or so of the library.
miR-21 act: qHTS Assay for Modulators of miRNAs and/orActivators of miR-21; HeLa miR-21 FLuc reporter, luciferase, 48 h; Potency, µM (series often up to 38.3 µM), inactives show at the top dose activity change, positive = activation, usual class: activators; 340,000 tested, under 10 active;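 further: % of control where 0% means no effect; miR-21 action dims this reporter so a rising signal means less miR-21 action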
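HeLa cells endogenously expressing miR-21, stably carrying CMV-driven firefly luciferase with a downstream miR-21 binding site, 2000 cells/well. Titrations up to approximately 40 uM, 48 hours; luciferase luminescence read.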
uPA generation: qHTS for Inhibitors of Cell Surface uPA Generation. Potency, µM (doses to about 38.3 µM), for inactives: at the top dose activity change, negative = inhibition, usual class: inhibitors. AID 540303, 2011. cell surface uPA generation assay, qHTS. 330,000 compounds, 0.31% hits; active means well fitted inhibition curve with a large enough effect; inconclusive means small, poorly fitted or top-dose-only effect; inactive means no such curve, though single readings can be large or run the other way; tested in mouse RAW 264.7 cells; further: potency means the concentration at half of the fitted maximal effect; on the % scale 0 is the no-effect control and ±100 the full control effect; nearly all actives have a fitted effect of over 55% in size
TDP1 block: qHTS Assay for Inhibitors of Tyrosyl-DNA Phosphodiesterase (TDP1) | recombinant TDP1, AlphaScreen DNA substrate cleavage | 350,000 compounds, 0.28% hits | AID 485290, 2010 | Potency, µM (titrated, usually from 130 µM), without a hit: at the top dose activity change, negative = inhibition, actives largely listed as inhibitors; further: potency means the concentration at half of the fitted maximal effect; on the % scale 0 is the no-effect control and ±100 the full control effect; nearly all actives have a fitted effect of over 40% in size
Target sequence (Q9NUW8 whole entry, looked up): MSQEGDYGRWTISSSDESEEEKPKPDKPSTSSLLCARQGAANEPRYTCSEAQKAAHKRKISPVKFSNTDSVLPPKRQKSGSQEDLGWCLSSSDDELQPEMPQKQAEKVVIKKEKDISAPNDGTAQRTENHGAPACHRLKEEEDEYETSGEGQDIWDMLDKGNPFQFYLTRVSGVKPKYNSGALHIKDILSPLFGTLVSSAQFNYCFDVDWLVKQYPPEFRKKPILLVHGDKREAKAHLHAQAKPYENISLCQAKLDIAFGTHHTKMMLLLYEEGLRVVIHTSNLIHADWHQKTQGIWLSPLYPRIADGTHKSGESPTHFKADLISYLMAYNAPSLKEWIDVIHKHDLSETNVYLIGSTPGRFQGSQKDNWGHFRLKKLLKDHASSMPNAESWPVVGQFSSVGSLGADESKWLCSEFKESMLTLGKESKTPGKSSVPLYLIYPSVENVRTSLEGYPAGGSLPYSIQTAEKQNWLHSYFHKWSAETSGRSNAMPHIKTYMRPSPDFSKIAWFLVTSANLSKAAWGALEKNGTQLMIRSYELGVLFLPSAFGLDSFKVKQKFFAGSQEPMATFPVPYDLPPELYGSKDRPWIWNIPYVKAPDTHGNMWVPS
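Recombinant human Tdp1 (E. coli-expressed, 1 nM final) preincubated with compounds 15 min at room temperature, then 5'-biotin/3'-phosphotyrosine-FITC DNA substrate (15 nM final) added for 5 min. AlphaScreen beads (10 ug/ml final) added 10 min; cleavage lowers signal.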
DT40 TDP1 CPT: qHTS for Inhibitors of human tyrosyl-DNA phosphodiesterase 1 (TDP1): qHTS in cells in presence of CPT | 420,000 compounds, 12% hits | Potency, µM (highest dose often 46.2 µM), for the others: top-dose activity change, negative = growth inhibition, most hits filed as inhibitors | AID 686979, 2013 | chicken DT40 Tdp1-/-;hTDP1 cells + 20 nM CPT, ATP luminescence, 48 h; further: potency means the concentration at half of the fitted maximal effect; on the % scale 0 is the no-effect control and ±100 the full control effect; nearly all actives have a fitted effect of over 55% in size
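Cell growth measured by CellTiter-Glo luminescence after a minimum 48 h, 37 C compound exposure with 20 nM CPT in Tdp1-knockout DT40 cells stably expressing hTDP1, seeded 400/well; qHTS titration format.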
DT40 TDP1 no CPT: qHTS for Inhibitors of human tyrosyl-DNA phosphodiesterase 1 (TDP1): qHTS in cells in absence of CPT | DT40 Tdp1-/- hTDP1 cells, no CPT, ATP luminescence, 48 h | Potency, µM (series often up to 46.2 µM), for the others: at the top dose activity change, negative = growth inhibition, most hits filed as inhibitors | 420,000 compounds, 15% hits | AID 686978, 2013; further: potency means the concentration at half of the fitted maximal effect; on the % scale 0 is the no-effect control and ±100 the full control effect; nearly all actives have a fitted effect of over 55% in size
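Chicken DT40 Tdp1-/- cells complemented with human TDP1, screened without camptothecin (DMSO vehicle only), 400 cells/well. Compounds pin-transferred, cells incubated at 37 °C for at least 48 hr. Growth read as ATP-dependent luminescence (CellTiter-Glo, 30 min at RT).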
* = called active by the depositor; ? = inconclusive; . = no result shown. Unless noted, the call rests on the fitted dose curve; in most records, active means well fitted curve in the direction sought with a large enough effect; inconclusive means small, poorly fitted or top-dose-only effect, or another doubt; inactive means no such curve, though single readings can be large; an effect the other way counts as inactive or inconclusive.

SMILES	miR-21 act	uPA generation	TDP1 block	DT40 TDP1 CPT	DT40 TDP1 no CPT
Nc1ncnc2c1ncn2[C@@H]1O[C@H](C(=O)N(CCC2=CCCCC2)CC2CC2)[C@@H](O)[C@H]1O	.	.	.	?	16µM*
Cc1ccc2nc(-c3ccccc3)cc(C(=O)N3CCN(S(=O)(=O)c4c(C)noc4C)CC3)c2c1	.	3%	0%	?	23µM*
CCOC(=O)c1c(C)[nH]c(C)c1C(=O)COC(=O)c1ccc(Cl)c(S(=O)(=O)NCc2ccccc2)c1	-2%	-7%	9%	21µM*	23µM*
Cc1ccc(CN(Cc2ccco2)C(=O)c2ccccc2Br)o1	17%	.	5%	12µM*	15µM*
COc1ccc(CNC(=O)c2cccc3c(-c4cccc(C(N)=O)c4)coc23)cc1OC	.	.	.	3.7µM*	5.2µM*
Oc1ccccc1-c1n[nH]c(-c2ccccc2O)n1	.	-7%	.	3.7µM*	5.2µM*
CCc1ccccc1NC(=O)Cn1nnc2sc3c(c2c1=O)CCC(C(C)(C)C)C3 (stereo unspecified)	-1%	.	0%	16µM*	15µM*
CN1CCN(C(=O)c2cc3nc(-c4ccco4)cc(C(F)(F)F)n3n2)CC1	0%	2%	6%	9%	-26%
COc1cc(NC(=O)N2CCC(CN3CCCC3)CC2)cc(OC)c1OC	0%	.	5%	18%	5%
Cc1sc(NC(=O)c2ccco2)c(CN2CCCCC2)c1C	-18%	-1%	4%	?	?
O=C(NCc1cccnc1)c1cc2nc(-c3ccc4c(c3)OCO4)cc(C(F)(F)F)n2n1	-2%	9%	4%	1%	-23%
CCCCn1c(NCc2cc(C)ccc2O)nc2ccccc21	.	.	.	-1%	-29%
Cc1ccc(S(=O)(=O)N2CCC[C@H]2C(=O)Oc2ccccc2)cc1	.	0%	.	3%	-9%
NC(=O)COC(=O)c1cccc(S(=O)(=O)N2CCN(c3ccccc3)CC2)c1	0%	-6%	?	-3%	?
CCSCc1nnc(SCC(=O)Nc2nc3ccccc3s2)n1C	-8%	2%	2%	-10%	-10%
COc1ccc(CNc2nc(-c3ccccc3OC)nc3ccccc23)c(OC)c1	.	.	4%	23µM*	9.2µM*
CCCCNC(=O)CSc1nc2cc3c(cc2c(=O)n1CCCC(=O)NCCc1ccc(OC)c(OC)c1)OCO3	6%	2%	0%	0%	-3%
CCOC(=O)c1c(C)[nH]c(C)c1C(=O)COC(=O)[C@@H](NC(=O)c1ccccc1OCC)C(C)C	-4%	.	6%	?	21µM*
CCCNC(=O)c1sc2c(c1C(=O)Nc1ccccn1)CCCC2	6%	4%	5%	26µM*	18µM*
Cc1ccc(OCC(=O)c2cc(C)n(-c3cc(C)on3)c2C)c([N+](=O)[O-])n1	.	-2%	5%	10µM*	?
CN1CCN(C(=O)CCN2C(=O)/C(=C\c3ccc(Cl)cc3Cl)SC2=S)CC1	6%	-3%	4%	15µM*	12µM*
COc1ccccc1-c1cc(C(F)(F)F)nc(S(=O)(=O)CCCC(=O)Nc2cc(C)on2)n1	-6%	-8%	6%	0.92µM*	1µM*
CCCCCn1c(=O)[nH]c2cc(C(=O)N3CCN(C(=O)OCC)CC3)ccc2c1=O	2%	3%	16%	?	?
